In ChEMBL document CHEMBL1157539, “Thousands of chemical starting points for antimalarial lead identification” (Nature, 2010):
Values joined by “and” are separate entries in the source; they are usually repeats but may differ in a detail not shown here. Equal values may be shown once.

What follows are compounds tested on HepG2 (assay: GSK_TCMDC: Percent inhibition of human HepG2 cell line. Test compounds present at 10uM.).
Format: functional

SMILES | Inhibition
CN(C)CCOc1cc(NC(=O)Nc2ccc(-c3ccccc3)cc2Cl)ccc1I | 25%
Cl.c1ccc(Oc2ccc(Nc3ccnc4c(-c5ccccn5)cccc34)cc2)cc1 | 31%
O=CO.Oc1ccccc1CNCc1ccc(-c2cnc(N3CCCC(c4ccccc4)C3)nc2)cc1 (stereo not given) | 6%
COc1cc2nc(NCCc3ccccc3)nc(NC(C)c3ccccc3)c2cc1OC (stereo not given) | 9%
c1ccc(C2=NN=C(c3ccccn3)C3C4CC(C23)C2C3CC(c5ccccc53)C42)nc1 (stereo not given) | 39%
CNC(=O)c1cc(F)c(F)cc1Nc1nc(Nc2cccc(CS(C)(=O)=O)c2)ncc1Cl.O=CO | 52%
c1ccc2[nH]c(Nc3ccc(Nc4nc5ccccc5[nH]4)cc3)nc2c1 | 0%
CCNC(=O)c1cc(S(=O)(=O)N2CCN(c3ccccn3)CC2)cs1 | 7%
CC(C)c1ccc(CN2CCC(NC(=O)c3ccc(-c4cccc(Cl)c4)s3)CC2)cc1.O=C(O)C(F)(F)F | 50%
CNC(=O)C(C)N(c1ccc(Cl)cc1)c1nc(C(C)(C)C)cs1 (stereo not given) | 0%
COc1ccccc1N1CCN(c2cccc(F)c2C#N)CC1 | 0%
Cn1nc(-c2ccccc2F)c2cc(C(=O)Nc3cccnc3)sc21 | 5%
O=C(COc1ccc(F)cc1)NC1CCN(c2ccnc3cc(Cl)ccc23)C1.O=C(O)C(F)(F)F (stereo not given) | 24%
CCOc1c(N2CCN(CCCCNC(=O)c3ccc(NC(=O)c4ccc(Cl)cc4)cc3)CC2)ccc2ccccc12.Cl | 18%
COc1ccc(CCN(C)CCCCc2ccc(NC(=O)c3cccc4c(=O)c5cc(F)ccc5sc34)cc2)cc1OC | 98%
Cl.N#Cc1ccc2c(c1)CN(CC[C@H]1CC[C@H](NC(=O)/C=C/c3c[nH]c4ccccc34)CC1)CC2 | 20% and 10%
Cn1nc(-c2ccc(NC(=O)Nc3cc(C(F)(F)F)ccc3F)c(F)c2)c2cnc(NCCCN3CCOCC3)nc21.O=C(O)C(F)(F)F | 31%
CCCN(CCC)C(=O)c1cc(C(=O)N[C@@H](Cc2ccccc2)[C@H](O)CNC2CC2)cc(N2CCCCS2(=O)=O)c1 | 0%
CS(=O)(=O)O.c1ccc2c(CNCCCCCCNCc3c(OCC4CC4)ccc4ccccc34)c(OCC3CC3)ccc2c1 | 100%
Cn1cccc1C(=O)NCC(CCNc1cc(=O)c2ccccc2[nH]1)NCc1cc(Br)cc(Br)c1 (stereo not given) | 0%

SMILES | Inhibition
CCCCCCCN1CC[C@@H](CCCc2ccnc3ccc(OCCC4CCNCC4)cc23)[C@@H](CC)C1.Cl | 94%
CCc1nc2ccc(C(=O)OC)nc2n1Cc1ccc2oc(-c3ccccc3N)c(Br)c2c1 | 8%
Cl.Cn1cc(Br)c(-c2cccc(Nc3ccnc4cc(-c5nccs5)ccc34)c2)n1 | 37%
CC(O)C1CCCCN1C(=O)c1ccc(-c2cccc(-c3nc4cc(F)ccc4[nH]3)c2)cc1 (stereo not given) | 30%
COc1ccc(-c2cnc3ccc(N4CCCC4)nn23)cc1OC.O=CO | 40%
Nc1nc(N)c2c(ccc3c2ccn3Cc2ccccc2)n1 | 64%
Cc1ccc2[nH]c3c(NCCN(C)C)ncnc3c2c1 | 9%
CS(=O)(=O)CCNCc1ccc(-c2ccc3c(Nc4ccc(Cl)cc4F)ccnc3c2)o1 | 6%
Cc1cc(C(=O)Nc2ccc3c(c2)CCN3C2CCN(Cc3cccc4cc[nH]c34)C2)no1 (stereo not given) | 0%
COc1cc2ccccc2cc1CNCCCCCCNCc1cc2ccccc2cc1OC.CS(=O)(=O)O | 98%
O=S(=O)(Nc1cccc(CCN2CCC(N3CCCCC3)CC2)c1)c1ccc(Cl)cc1 | 18%
O=C(NCCCCN1CCCC2c3cccc(O)c3CCC21)c1ccc(-c2ccccc2)cc1 (stereo not given) | 18%
COc1cc(NC(=O)c2ccc(-c3ccccc3)cc2)ccc1OCCCN1CCC(c2ccccc2)CC1.Cl | 46%
Cc1nc2nc(N)nc(N)c2c(C)c1Cc1ccccc1Cl.Cl | 63%
CC(C)CN(c1nc(C(=O)NNC(=O)[C@H](CC2CC2)NC(=O)c2cc3cc(OCCN(C)C)ccc3o2)cs1)C1CC1 | 0%
O=C(Nc1ccc(CN2CCCCC2)cc1)c1ccc(COc2ccc([N+](=O)[O-])cc2)o1 | 12%
Clc1cc(Nc2ncnc3cc(C#C[C@H]4CCCN4)sc23)cc2nc(Cc3ccccc3)[nH]c12.O=C(O)C(F)(F)F | 29%
Cl.O=C(NCCCCN1CCC(O)(c2ccc(Cl)cc2)CC1)c1ccc(Br)cc1 | 41%
COc1ccc(N2CCN(CCCNC(=O)c3ccc(NC(=O)c4cc(Cl)cc(Cl)c4)cc3)CC2)c(OC)c1 | 21%
O=C(Nc1ccc(Cl)cc1)c1ccc(CN2CCCN(Cc3ccsc3)CC2)cc1.O=C(O)C(F)(F)F | 48%
